CYP2C19 inhib = blockers of cytochrome P450 2C19 activity – biochemical, luminescence, ADME assay, primary screen | P33261 | CYP2C19 Supersomes, luciferin-H EGE luminescence, 30 min | inhibition, % at 5 µM | 96,000 tested, 21% active | AID 778, 2007;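 active = CYP2C19 inhibition above a set limit at 5 µM in the primary screen, cut at about 50% in these data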;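 also: plate controls were negative control wells for no effect and 2.5 mM tranylcypromine positive control for full effect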
Cav3 T inh = Cav3.2 calcium influx blockers – cell-based, Fluo-4 calcium fluorescence, FDSS, MLSMR library, primary screen; 100,000 tested, 4% active; Cav3.2-expressing cells; stronger effect = lower value; AID 449739, 2010; B-score at 10 µM;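 active = single-dose well whose peak fluorescence ratio is a statistical outlier from its plate by either plate-standardised score or position-corrected B-score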
Pyk2 oligo antag = antagonists of Pyk2 self-association, primary screen, Q293 cells, FERM NanoBiT luminescence, HTS | z-score (the deposit names both 25 µM and 10 µM) | stronger effect = lower value | 99,000 tested, 0.83% active | Protein-tyrosine kinase 2-beta (Homo sapiens), Q14289;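 active = Z-score of -3 or lower, scaled per plate to the spread of control and sample wells; inactive = z-score above -3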;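 also: negative z-score means lost luminescence so less FERM oligomerization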
CYP2C19 activ = human CYP2C19 activators, primary screen, biochemical, luminescence; Cytochrome P450 2C19 (Homo sapiens), P33261; recombinant CYP2C19, luciferin-H EGE luminescence; stronger effect = higher value; 0 = fully inhibited enzyme, 1 = untreated enzyme; activation factor at 5 µM; 96,000 tested, under 10 active; AID 1025, 2008;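 active = activation factor of at least 2 at 5 µM in the primary screen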;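 also: 0 = wells with 2.5 mM tranylcypromine and 1 = vehicle-only wells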
CYP2C9 act = human CYP2C9 activators, primary screen, biochemical, luminescence; Cytochrome P450 2C9 (Homo sapiens), P11712; recombinant CYP2C9, luciferin-H conversion; stronger effect = higher value; factor 1 = untreated enzyme, 0 = blocked; activation factor at 5 µM; 96,000 tested, 1.4% active;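 active = activation factor of 2 or more for CYP2C9 at a 5 µM dose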;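 also: 0 = sulfaphenazole-blocked wells and 1 = vehicle-only wells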
CYP2C9 inhib = blockers of cytochrome P450 2C9 activity – biochemical, luminescence, ADME assay, primary screen; CYP2C9 Supersomes, luciferin-H conversion; 96,000 tested, 20% active; P11712; inhibition, % at 5 µM;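 active = blocking of liver enzyme CYP2C9 beyond about 50% at 5 µM, limit read from the data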
Starred values were filed as active, the others as inactive; / = no result shown. An excerpt weighted towards active compounds, which were near 27% of everything screened.

SMILES	CYP2C19 inhib	Cav3 T inh	Pyk2 oligo antag	CYP2C19 activ	CYP2C9 act	CYP2C9 inhib
COc1ccc2c(c1)c(=O)cc(C)n2CC(=O)NCc1ccco1	50	0.093	1.3	0.5	0.9	6
CCOC(=O)c1cc2n(c1/N=C/N(C)C)-c1ccccc1C2=O	22	-3.9*	-0.6	0.8	0.4	62*
O=C(NCc1cccnc1)c1cccc(C(F)(F)F)c1	89*	0.42	-0.52	0.1	0.8	22
O=C(Oc1cccc2cccnc12)c1ccco1	/	-1.1	0.82	/	/	/
OC(COCC1COc2ccccc2O1)CN1CCN(c2ccccn2)CC1 (stereo not drawn)	19	0.39	0.72	0.8	1.1	-14
O=C(/C=C/Nc1ccc([N+](=O)[O-])cc1Br)c1cccc2ccccc12	/	/	-0.12	/	/	/
CCN(CC)S(=O)(=O)c1ccc(-c2ccc(S(=O)(=O)N(CC)CC)cc2)cc1	9	0.46	0.36	0.9	0.6	37
O=C(CSc1nc2ccccc2[nH]1)Nc1c(F)cccc1F	51*	-0.17	0.9	0.5	0.6	41
CCS(=O)(=O)c1ccc2oc(SCC(=O)NC3CCCC(C)C3C)nc2c1 (stereo not drawn)	52*	-0.11	0.44	0.5	0.5	46
COc1ccc(CCNC(=O)C(=O)NCc2ccccc2)cc1OC	2	-0.21	0.61	1	0.9	15
Cc1ccc(N(CC(=O)NC2CCCCCC2)S(=O)(=O)c2c(C)nn(C)c2C)cc1	42	0.067	-0.06	0.6	0.7	35
Cn1c(=O)n(C)c2cc(S(=O)(=O)NCCc3ccccc3)ccc21	35	-0.65	1.3	0.6	0.9	5
Cc1cc(Cl)c(S(=O)(=O)N2CCCCCC2)cc1OCC(=O)NC1CCCCC1	90*	-4.2*	0.99	0.1	0.1	89*
CCCCC(=O)NC(Nc1nc(C2CC2)cs1)(C(=O)OCC)C(F)(F)F (stereo not drawn)	63*	-1.5	-0.14	0.4	0.7	27
CC(=O)COc1ccccc1OC(=O)c1ccco1	-12	0.12	0.55	1.1	1.2	-18
COc1cc(NC(=O)COc2cccc(OC)c2)cc(OC)c1	88*	-0.42	0.74	0.1	1	-4
O=C(NCc1ccccn1)C1Nc2ccc(C(F)(F)F)cc2C2C=CCC12 (stereo not drawn)	/	0.0044	/	/	/	/
COc1ccc(N2CCN(C(=O)c3ccc(C)c(Cl)c3)CC2)cc1	27	-0.34	-0.46	0.7	1	2
Cc1nn2c(N3CCN(C4CCCC4)CC3)cc(C(C)(C)C)nc2c1-c1ccccc1	-5	0.091	1.1	1.1	0.7	31
CCOC(=O)C1=C(c2ccccc2)N=C2SCC(=O)N2C1c1cccc(OC)c1 (stereo not drawn)	87*	-1.5	-0.7	0.1	0.5	54*
CCn1c(CSCc2ccc(C)cc2)nnc1SCC(=O)NCc1ccccc1	24	-3.3	-0.52	0.8	0.5	54*
NS(=O)(=O)c1ccc(N2N=C(c3ccccc3)CC2c2ccc(F)cc2)cc1 (stereo not drawn)	31	-0.85	-0.77	0.7	0.1	90*
CN(C)c1ccc(/C=N/c2cc(-c3ccccc3)nn2-c2ccccc2)cc1	2	-0.033	-0.39	1	0.5	52*
Clc1ccc(-c2nc3cnccn3c2NC2CCCC2)cc1	76*	-5*	0.43	0.2	0.1	89*
O=C(CSc1ncccc1-c1nc2ccccc2[nH]1)N1CCN(c2ccccc2F)CC1	11	-5	-0.25	0.9	0.8	19
COC(=O)c1ccc(NC(=O)CSc2nc3cccnc3n2C)cc1	/	2.2	0.92	/	/	/
